Reference: PubChem BioAssay (Tox21)
Several values for one entry are separate records, joined by “and”; a condition that tells them apart may be missing. Equal values may be shown once. Results filed as inconclusive are left out. A structure can be active in one record and inactive in another. Activity calls are given as the source filed them. Calls follow the shape of the dose curve; as a rule, active = well fitted cell-killing curve with a large enough effect in the repeat runs; inconclusive = weak or mixed curves, or effect the other way; inactive = no such curve, though single readings can be large or run the other way.

assay: qHTS assay for identifying genotoxic compounds that show differential cytotoxicity against isogenic chicken DT40 cell lines with known DNA damage response pathways - Rev3 mutant cell line (AID 743014); details: chicken DT40 Rev3-/- viability, CellTiter-Glo, 40 h; series mostly up to 68.4 µM; activity, negative = cytotoxicity: at the top concentration; also: nearly all actives have a fitted effect of over 55% in size
Text: National Center for Advancing Translational Sciences [NCATS]
NIH Chemical Genomics Center [NCGC]
U.S. Environmental Protection Agency [EPA]
National Institutes of Environmental Health Sciences [NIEHS]
National Toxicology Program [NTP]
U.S. Food and Drug Administration [FDA]
DNA repair pathways play a critical role in cellular homeostasis by repairing DNA damage induced by endogenous processes and xenobiotics. Isogenic chicken DT40 cell lines deficient in different DNA repair pathways can be used to identify genotoxic compounds and aid in characterizing the nature of the DNA damage induced. Two DNA repair-deficient cell lines with disrupted genes, Rad54/Ku70 or Rev3, were used to screen the Tox21 10K compound library. Possible genotoxicity was based on the presence of a significant increase in cytotoxicity in one or more of the DNA repair-deficient cell lines compared to that observed in the parental DNA repair-proficient cell line. CellTiter Glo viability assay (Promega, Madison, WI) was used to measure cell viability in these cells after compound treatment. This assay includes the data from the Rev3 mutant cell line.
Tox21 Assay Protocol Summary:
300 DT40 mutant cells in 5 uL/well were dispensed into white, solid-bottom 1536-well plates using a Multidrop Combi (ThermoFisher Scientific, Waltham, MA) dispenser. After the assay plates were incubated at 37 C/5% CO2 for approximately 0.5 hour, 23 nL of compounds dissolved in DMSO, positive controls or DMSO only was transferred into the assay plate by a pintool work station (Kalypsys, San Diego, CA). The assay plates were incubated at 37 C/5% CO2 for 40 hours. After 5 uL per well of CellTiter-Glo reagent was added into each well of the assay plates, the plates were incubated for 30 min at room temperature and the luminescence intensity of the plates was measured using a ViewLux (PerkinElmer, Shelton, CT) plate reader.
% is scaled to controls: 0 for no effect and ±100 for the full control effect; potency is read from the fitted curve at half-maximal effect.

Row | Structure (SMILES) | activity, negative = cytotoxicity | Potency
1 | O=c1cc(CO)occ1O | 4.53% (inactive) | –
2 | Cc1ccc(Cl)cc1Cl | -12.9% (inactive) | –
3 | COC(=O)NN | 2.14% [at 95 µM] (inactive) | –
4 | CC/C=C\CCOC(C)=O | -12.6% (inactive) | –
5 | C[N+](C)(C)CC(O)CC(=O)[O-] (stereo not given) | 4.84% (inactive) | –
6 | CC(C)OC(=O)c1ccccc1 | -14.1% [at 95 µM] (inactive) | –
7 | COC(=O)CCSCCC(=O)OC | 7.24% (inactive) | –
8 | Cc1nc2c([nH]1)c(=O)n(C)c(=O)n2Cc1ccco1 | 5.75% (inactive) | –
9 | C1OCOCO1 | 8.92% [at 95 µM] (inactive) | –
10 | O=S(O)CO | – | inactive
11 | O=c1n(CCO)c(=O)n(CCO)c(=O)n1CCO | – | inactive and 61.1 µM (active)
12 | O=C1CC2CC1C1CCCC21 (stereo not given) | 14.7% (inactive) | –
13 | C=CCS(=O)(=O)O | -12.8% (inactive) | –
14 | COc1ccc(CCN(C)CCCC(C#N)(c2cc(OC)c(OC)c(OC)c2)C(C)C)cc1OC (stereo not given) | – | 29.8 µM (active)
15 | O=C1OC(=O)C2CCCCC12 (stereo not given) | 3.37% (inactive) | –
16 | CCOC(=O)c1ccc(C)cc1 | 14% (inactive) | –
17 | Cc1cccc(C)c1NC(=O)C(C)N (stereo not given) | 15% [at 31.4 µM] (inactive) | –
18 | Nc1c[n+](N2CCOCC2)no1 | 8.35% (inactive) | –
19 | CCn1ccnc1CC1COc2ccccc2O1 (stereo not given) | 4.61% (inactive) | –
20 | O=C(O)COc1nn(Cc2ccccc2)c2ccccc12 | 9.24% (inactive) | –

Row | Structure (SMILES) | activity, negative = cytotoxicity | Potency
21 | Nc1ccccc1S(=O)(=O)O | -1.16% (inactive) | –
22 | CCC(C)C1CCCCC1=O (stereo not given) | -1.77% (inactive) | –
23 | FC(F)OC(Cl)C(F)(F)F (stereo not given) | 4.86% (inactive) | –
24 | CCC(C)S (stereo not given) | -7.66% [at 3.82 µM] (inactive) | –
25 | c1cnc(N2CCN(Cc3ccc4c(c3)OCO4)CC2)nc1 | -3.88% (inactive) | –
26 | CCSC(=O)N(CC(C)C)CC(C)C | 2.15% (inactive) | –
27 | CCCCCCCCCCCCCCCCC | 6.54% (inactive) | –
28 | CC(C[N+](C)(C)C)OC(N)=O (stereo not given) | 12.8% (inactive) | –
29 | OCCCC1CCCCC1 | 5.29% (inactive) | –
30 | C=COCC1CCC(CO)CC1 (stereo not given) | -14.3% (inactive) | –
31 | CCCCNC(=O)NCCCC | -19.3% (inactive) | –
32 | C/C=C(\C)C#N | -2.46% (inactive) | –
33 | O=C(O)CCCc1ccccc1 | 13.4% (inactive) | –
34 | NC(=O)Nc1ccccc1 | 1.5% (inactive) | –
35 | O=C1CCCCCCCCCCCN1 | 7.68% (inactive) | –
36 | CN(C)CCCNCCCN(C)C | -4.67% (inactive) | –
37 | CCN1CCC[C@H]1CNC(=O)c1cc(S(N)(=O)=O)ccc1OC | 2.48% (inactive) | –
38 | CC(C(=O)O)c1ccc(CC2CCCC2=O)cc1 (stereo not given) | 2.16% (inactive) | –
39 | O=C(CCCN1CCC(O)(c2cccc(C(F)(F)F)c2)CC1)c1ccc(F)cc1 | – | 11.9 µM (active)
40 | CC(=O)OC/C=C(\C)CC/C=C(\C)CCC=C(C)C | – | 61.1 µM (active)
